Here are results for 18 compounds from PubChem BioAssay (Tox21).

Assay [1] in a line: qHTS assay to identify small molecule antagonists of the thyroid receptor (TR) signaling pathway - cell viability counter screen (AID 743064). Note: nearly all actives have a fitted effect of over 50% in size. Note: potency is the fitted concentration of half-maximal effect. A digest of the protocol:
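Compounds were tested on GH3.TRE-Luc cells in the presence of T3 at 1 nM final. Following 23.5 h at 37 °C, cell viability was quantified by CellTiter-Fluor.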
On the technique in general: In qHTS, concentration-response curves come from the screen itself.

The nature of assay [2]: qHTS assay to identify small molecule antagonists of the thyroid receptor (TR) signaling pathway (AID 743065). Note: nearly all actives have a fitted effect of over 55% in size. Note: potency is the fitted concentration of half-maximal effect. A digest of the protocol:
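GH3.TRE-Luc rat pituitary cells (two TREs driving luciferase) were dosed with compound, then stimulated with 1 nM T3 (final) for 23.5 h at 37 C. ONE-Glo luminescence was the read-out, with CellTiter-Fluor fluorescence as the cytotoxicity counter-screen.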

The test system of assay [3] is thyroid hormone receptor (rat, GH3 cells). Description: qHTS assay to identify small molecule agonists of the thyroid receptor (TR) signaling pathway (AID 743066; calls by dose curve).
In assay [4] the target is Estrogen receptor (Homo sapiens) (UniProt P03372). The experiment in a line: qHTS assay to identify small molecule antagonists of the estrogen receptor alpha (ER-alpha) signaling pathway (AID 743069; active = well fitted curve in the direction sought with a large enough effect in the signal ratio in the repeat runs, not every such curve was filed as active; the % refers to the signal ratio). A digest of the protocol: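 In this cell-based reporter format, GripTite HEK293 cells harbouring ER-alpha-UAS-bla were grown overnight with 2% charcoal-stripped FBS, dosed with DMSO-dissolved compounds, then challenged with 17beta-estradiol. After 18 hr at 37C, beta-lactamase activity was detected by FRET fluorescence.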
Sequence of Estrogen receptor (Homo sapiens) (P03372 whole entry, looked up): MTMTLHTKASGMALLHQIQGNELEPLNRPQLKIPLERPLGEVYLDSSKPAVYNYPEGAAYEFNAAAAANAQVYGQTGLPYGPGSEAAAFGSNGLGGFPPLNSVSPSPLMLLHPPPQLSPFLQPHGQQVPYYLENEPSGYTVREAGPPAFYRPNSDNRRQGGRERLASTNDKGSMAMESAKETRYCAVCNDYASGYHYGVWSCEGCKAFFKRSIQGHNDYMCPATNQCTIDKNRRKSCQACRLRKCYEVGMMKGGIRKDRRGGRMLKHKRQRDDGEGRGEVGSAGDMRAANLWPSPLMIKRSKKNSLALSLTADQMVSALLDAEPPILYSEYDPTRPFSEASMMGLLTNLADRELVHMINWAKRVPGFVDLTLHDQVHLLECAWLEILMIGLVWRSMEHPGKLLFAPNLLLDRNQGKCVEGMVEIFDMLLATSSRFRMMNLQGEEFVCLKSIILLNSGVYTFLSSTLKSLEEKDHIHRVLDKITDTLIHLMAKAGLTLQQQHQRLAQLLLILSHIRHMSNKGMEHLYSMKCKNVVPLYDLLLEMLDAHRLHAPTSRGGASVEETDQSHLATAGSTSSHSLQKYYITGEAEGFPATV

Assay [5] in a line: qHTS assay to identify small molecule antagonists of the estrogen receptor alpha (ER-alpha) signaling pathway - cell viability counter screen (AID 743074; calls by dose curve; note: nearly all actives have a fitted effect of over 45% in size).
Assay [6] deals with Estrogen receptor (Homo sapiens) (UniProt P03372). Description: qHTS assay to identify small molecule agonists of the estrogen receptor alpha (ER-alpha) signaling pathway (AID 743075; calls by dose curve).
Assay [7] shares this target. Description: qHTS assay to identify small molecule agonists of the estrogen receptor alpha (ER-alpha) signaling pathway using the BG1 cell line (AID 743079). Note: nearly all actives have a fitted effect of over 20% in size. Note: potency is the fitted concentration of half-maximal effect.
The nature of assay [8]: qHTS assay to identify small molecule antagonists of the estrogen receptor alpha (ER-alpha) signaling pathway using the BG1 cell line (AID 743080; calls by dose curve;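 note: BG1 cells stimulated with 17beta-estradiol alongside compound; series mostly up to about 70 µM; nearly all actives have a fitted effect of over 25% in size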). A digest of the protocol:
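Quantitative HTS on the Tox21 10K library: BG1 cells with endogenous ER-alpha and ERE-luciferase reporter, 17beta-estradiol stimulation, 21.5 h compound exposure, luminescence endpoint with parallel fluorescence cytotoxicity counter-read.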

Assay [9] is described as follows: qHTS assay to identify small molecule antagonists of the estrogen receptor alpha (ER-alpha) signaling pathway using the BG1 cell line - cell viability counter screen (AID 743081).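 Note: compound given together with 17beta-estradiol as the ER stimulus; series mostly up to about 70 µM; nearly all actives have a fitted effect of over 45% in size.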
In a further assay the target is Aromatase (Homo sapiens) (UniProt P11511). The experiment in a line: qHTS assay to identify aromatase inhibitors (AID 743083). Note: series mostly up to about 70 µM; nearly all actives have a fitted effect of over 55% in size.
Sequence of Aromatase (Homo sapiens) (P11511 whole entry, looked up): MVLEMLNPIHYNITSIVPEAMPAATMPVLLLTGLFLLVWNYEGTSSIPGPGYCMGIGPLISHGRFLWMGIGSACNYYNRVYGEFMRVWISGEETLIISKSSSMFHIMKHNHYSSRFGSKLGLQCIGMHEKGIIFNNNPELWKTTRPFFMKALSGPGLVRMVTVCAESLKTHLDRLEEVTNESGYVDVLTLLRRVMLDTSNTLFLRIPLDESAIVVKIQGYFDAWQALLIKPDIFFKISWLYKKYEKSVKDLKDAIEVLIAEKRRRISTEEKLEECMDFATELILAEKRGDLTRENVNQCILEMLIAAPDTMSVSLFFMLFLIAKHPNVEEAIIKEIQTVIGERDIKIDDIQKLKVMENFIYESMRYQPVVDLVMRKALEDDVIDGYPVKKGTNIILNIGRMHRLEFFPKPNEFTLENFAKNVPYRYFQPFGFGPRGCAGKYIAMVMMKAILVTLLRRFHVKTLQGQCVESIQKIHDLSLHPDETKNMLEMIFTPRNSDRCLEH

The structures appear in SMILES notation. Several values for one entry are separate records, joined by “and”; a condition that tells them apart may be missing. Identical values can stand only once. Results filed as inconclusive are left out. Activity calls are given as the source filed them. Unless noted, calls come from the whole dose curve; as a rule, active = well fitted curve in the direction sought with a large enough effect in the repeat runs; inconclusive = weak or mixed curves; inactive = no such curve, though single readings can be large; an effect the other way counts as inactive or inconclusive.

Turning to `CNC(=O)O/N=C/C(C)(C)SC`, the Potency result (in [1]; in [2]; in [3]; in assay [4]; in assay [7]; with Aromatase (Homo sapiens)) was “inactive” in each case. In addition, the compound was called inactive in assay [5], in assay [6], in [8] and in assay [9].

With `N#CN=C(N)N`, the Potency entry (in assay [1]; in assay [2]; in [3]; in assay [4]; in assay [7]; with Aromatase (Homo sapiens)) was “inactive” in each case. The compound was classed as inactive in assay [5], in assay [6], in [8] and in assay [9].

On to `COP(=S)(OC)Oc1ccc(SC)c(C)c1`, for which the Potency entry (in [1]; in assay [2]; in [3]; in assay [4]; with Aromatase (Homo sapiens)) was “inactive” in each case. The compound was classed as inactive in [5], in assay [6], in assay [8] and in assay [9]. The Potency in [7] was 48 µM (active).

As for `O=C(O)CCCc1ccc(N(CCCl)CCCl)cc1`, the Potency was 61.1 µM (active) in [1]; 30.8 µM (active) and 27.3 µM (active) in [2]. Further, the Potency result (in assay [3]; in [4]; in [7]; with Aromatase (Homo sapiens)) was “inactive” in each case. Also, the compound was classed as inactive in [5], in assay [6], in [8] and in assay [9].

For `O=C(O)Cc1ccccc1`, the Potency result (in assay [1]; in [2]; in [3]; in assay [4]; in [7]; with Aromatase (Homo sapiens)) was “inactive” in each case. Moreover, the result in assay [5], in assay [6], in assay [8] and in assay [9] was inactive.

For the compound `Cc1cc(Cl)ccc1OC(C)C(=O)O` (centres undefined), the Potency entry (in assay [1]; in [2]; in assay [3]; in assay [4]; in [7]; with Aromatase (Homo sapiens)) was “inactive” each time. Besides, the compound was called inactive in assay [5], in [6], in [8] and in assay [9].

On to `CNC(=O)Oc1cccc2ccccc12`, for which the Potency entry (in assay [1]; in [2]; in assay [3]; in assay [4]; in assay [7]; with Aromatase (Homo sapiens)) was “inactive” each time. For the same compound, the outcome in [5], in [6], in assay [8] and in [9] was inactive.

As to `C=CCN=C=S`, the Potency result (in assay [1]; in [2]; in [3]; in assay [4]; in assay [7]; with Aromatase (Homo sapiens)) was “inactive” in each case. Moreover, the compound was called inactive in assay [5], in [6], in assay [8] and in assay [9].

With `C[C@H]1C(=O)O[C@@H]2CCN3CC=C(COC(=O)[C@](C)(O)[C@]1(C)O)[C@H]23`, the Potency entry (in [1]; in assay [2]; in assay [3]; in assay [4]; in assay [7]; with Aromatase (Homo sapiens)) was “inactive” throughout. Also, the call in assay [5], in [6], in assay [8] and in assay [9] was inactive.

On to `CNC(=O)O/N=C(\SC)C(=O)N(C)C`, for which the Potency result (in assay [1]; in assay [2]; in assay [3]; in [4]; with Aromatase (Homo sapiens)) was “inactive” each time. Moreover, the result in [5], in assay [6], in [8] and in [9] was inactive. The Potency in assay [7] is 66.7 µM (active).

`OC[C@@H](O)[C@H]1O[C@@H]2O[C@H](C(Cl)(Cl)Cl)O[C@@H]2[C@H]1O`: the Potency entry (in assay [1]; in [2]; in assay [3]; in assay [4]; in assay [7]; in the assay with Aromatase (Homo sapiens)) was “inactive” in each case. In addition, the result in [5], in [6], in assay [8] and in assay [9] was inactive.

With `O=C(O)C(Br)Br`, the Potency result (in assay [1]; in [2]; in [3]; in [4]; in assay [7]; with Aromatase (Homo sapiens)) was “inactive” in each case. Besides, the compound was called inactive in assay [5], in assay [6], in assay [8] and in [9].

Turning to `Cc1cccc(N)c1`, the Potency entry in assay [1], in assay [2], in [3], in assay [4] and in [7] was “inactive” each time. In addition, the outcome in assay [5], in assay [6], in [8] and in assay [9] was inactive.

For the compound `CC(C)CCCCCCOC(=O)c1ccccc1C(=O)OCCCCCCC(C)C`, the Potency result (in [1]; in assay [2]; in assay [3]; in [4]; in assay [7]; with Aromatase (Homo sapiens)) was “inactive” each time. In addition, the compound was called inactive in assay [5], in [6], in [8] and in assay [9].

Take `FC(F)(F)c1ccc(Cl)cc1`: the Potency result (in assay [1]; in assay [2]; in assay [3]; in assay [4]; in [7]; with Aromatase (Homo sapiens)) was “inactive” in each case. Also, the compound was classed as inactive in [5], in assay [6], in [8] and in assay [9].

On to `CC(C)c1cccc(C(C)C)c1O`, for which the Potency result (in assay [1]; in assay [2]; in assay [3]; in assay [4]; in [7]; with Aromatase (Homo sapiens)) was “inactive” in each case. For the same compound, the result in assay [5], in assay [6], in [8] and in assay [9] was inactive.

Consider `CN(C)CCC#N`, for which the Potency entry (in assay [1]; in [2]; in assay [3]; in assay [4]; in [7]; with Aromatase (Homo sapiens)) was “inactive” each time. Besides, the call in [5], in assay [6], in assay [8] and in assay [9] was inactive.

In the case of `CNC(=O)O/N=C/C(C)(C)S(C)(=O)=O`, the Potency result (in assay [1]; in [2]; in assay [3]; in [4]; in assay [7]; with Aromatase (Homo sapiens)) was “inactive” in each case. The outcome in [5], in assay [6], in assay [8] and in assay [9] was inactive.
